Screening data: PubChem, several laboratories
Rows were chosen to be rich in hits. Some 2% of all compounds tested hit in one or more screens of this group.
Exocytosis inh: lytic granule exocytosis inhibition | TALL-104 LAMP-1 surface exposure, flow cytometry; cells stimulated with thapsigargin and PMA | inhibition, % at 10 µM | 360,000 compounds, 0.66% hits;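 active = inhibition above about 55%, limit read from the data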
NOD2-RIPK2 inh: inhibitors of human NOD2-RIPK2 interaction | CHO BLA complementation NOD2-RIPK2, CCF4 ratio | inhibition, % at 4.98 µM | 360,000 compounds, 0.38% hits | O43353; in the data active = inhibition above about 21%;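 also: 0% = vehicle only and 100% = reference blocker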
Target sequence (O43353 whole entry, looked up): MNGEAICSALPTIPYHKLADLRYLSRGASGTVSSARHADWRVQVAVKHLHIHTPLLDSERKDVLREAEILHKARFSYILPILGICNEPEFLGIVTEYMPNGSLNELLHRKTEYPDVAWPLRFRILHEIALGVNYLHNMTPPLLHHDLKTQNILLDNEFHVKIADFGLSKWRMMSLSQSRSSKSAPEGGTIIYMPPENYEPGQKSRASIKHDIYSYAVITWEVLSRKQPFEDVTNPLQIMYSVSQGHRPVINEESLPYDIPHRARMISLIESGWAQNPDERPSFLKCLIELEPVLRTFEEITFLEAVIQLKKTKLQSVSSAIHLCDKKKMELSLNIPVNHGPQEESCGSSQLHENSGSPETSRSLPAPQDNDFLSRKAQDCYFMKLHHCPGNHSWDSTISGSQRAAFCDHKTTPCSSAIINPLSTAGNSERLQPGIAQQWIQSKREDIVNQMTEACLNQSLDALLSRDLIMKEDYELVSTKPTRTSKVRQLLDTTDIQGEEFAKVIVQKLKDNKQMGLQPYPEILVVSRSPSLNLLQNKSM
Beta2AR agonist: human beta-2 adrenergic receptor agonism by FAP; P07550; response, % (test concentration not listed); 340,000 compounds, 0.43% hits; Am2.2-beta2AR cells, FAP receptor internalization, flow cytometry;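 active = response above a set limit, near 3 SD of response in nonfluorescent compounds, cut at about 42% in these data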
ABHD5-PLIN5 inh: inhibitors of human ABHD5-perilipin-5 interaction | Q00G26+Q8WTS1 | Split G. princeps luciferase complementation, luminescence, 4 h | inhibition, % at 4 µM | 360,000 compounds, 0.78% hits | AID 602281;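 active = inhibition above the mean inhibition across every tested compound plus 3 SD, cut at about 22% in these data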;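 also: 0% = DMSO only wells and the 100% control is not disclosed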
TLR9-MyD88 inh: blocks human TLR9 binding to MyD88; Q9NR96+Q99836; CHO BLA complementation TLR9-MyD88, CCF4 FRET ratio; inhibition, % at 4.98 µM; 340,000 compounds, 0.21% hits; AID 504734;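 active = inhibition above the mean over all tested compounds plus 3 SD, cut at about 21% in these data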;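 also: 0% = DMSO only wells and 100% = clavulanate BLA inhibitor control wells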
TLR4-MyD88 BLA: blocks binding of human TLR4 to MyD88 | O00206+Q99836 | HeLa CL3-4 TLR4/MyD88 BLA complementation, FRET ratio | inhibition, % at 8.4 µM | 200,000 compounds, 0.18% hits | AID 861; in the data active = inhibition above about 25%;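 also: 0% = vehicle and 100% = reference inhibitor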
Exocytosis CP01: lytic granule exocytosis inhibition; inhibition, % at 10 µM; shares compounds with Exocytosis inh; TALL-104 cells, LAMP-1 externalization, flow cytometry; stimulated with PMA plus thapsigargin; 1,500 compounds, 11% hits; in the data active = inhibition above about 60%;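 also: 0% = stimulated vehicle wells and 100% = unstimulated wells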
Active calls of the source: *; · = no result shown.

SMILES	Exocytosis inh	NOD2-RIPK2 inh	Beta2AR agonist	ABHD5-PLIN5 inh	TLR9-MyD88 inh	TLR4-MyD88 BLA	Exocytosis CP01
COc1ccccc1Cc1c(-c2ccc(Cl)cc2)nc2ccc(Br)cn12	-2	3	·	-10	·	·	·
O=C(NCc1ccccn1)C1Nc2ccc(C(F)(F)F)cc2C2C=CCC12 (configuration not stated)	64*	-10	0	-2	8	·	-15
CCOC(=O)C1(CCOc2ccccc2)CCN(Cc2cccc(OC)c2OC)CC1	75*	15	-2	-1	-5	·	-10
COc1ccc(OC)c(NC(=O)c2ccccc2N(C)S(=O)(=O)c2ccc(C)cc2)c1	61*	-1	5	6	-6	·	-13
O=c1c(Cl)c2oc3ccccc3nc-2c2ccccc12	102*	10	-90	4	9	-3	77*
CCOc1ccc(C(=O)/C=C/c2cc(OC)c(OC)c(OC)c2)cc1	1	-6	11	4	-5	7	·
CN(C(=O)CSc1nnnn1-c1ccc(O)cc1)C1CCCCC1	10	-6	7	-4	-1	·	·
COc1ccc(OC)c(/C=C/C(=O)N2CCCc3ccccc32)c1	-1	-7	12	-1	7	-6	·
O=C1NC[C@H](CCCCN2C[C@H](Cc3ccccc3)N(CCC3CCCCC3)C(=O)C2=O)N(CCc2ccccc2)C1=O	-10	2	·	5	·	·	·
c1cc(-c2ccc(N3CCOCC3)cc2)n2ccnc2c1	10	1	·	1	·	·	·
COc1cccc(NC(=O)C2(C)CCN2C(=O)C2CCCCC2)c1 (configuration not stated)	3	3	·	-5	·	·	·
CC(C)(C)C1CCC(OCC(O)CN2CCN(Cc3ccccc3)CC2)CC1 (configuration not stated)	72*	-5	-2	2	-5	5	-3
O=C(Nc1ccc(S(=O)(=O)Nc2ccccc2)cc1)c1ccc(CN2CCOCC2)cc1	76*	2	5	1	-8	-7	9
Cc1ccccc1NC(=O)Cn1nnc(-c2ccc(N3CCOCC3)cc2)n1	-1	1	2	-1	-5	-9	·
COC(=O)c1cn(C(=O)c2cc(Br)ccc2Cl)c2ccccc12	72*	2	-1	-2	-19	·	-2
CCOc1ccccc1N(C(=O)c1snc(C(N)=O)c1N)C(CC)C(=O)NC1CCCC1 (configuration not stated)	60*	-4	-5	9	-7	·	-5
O=C(CCCc1c[nH]c2ccccc12)NCCc1c[nH]c2ccccc12	80*	10	2	-2	-5	·	-14
Cc1cc(NC(C)c2ccccc2)n2ncc(-c3ccccc3)c2n1 (configuration not stated)	95*	-7	4	-11	-5	·	18
CN1CCN(CCC(=O)N2c3ccccc3Sc3ccc(C(F)(F)F)cc32)CC1	3	-4	5	0	-2	-2	·
CCOc1ccc(N(CC(=O)Nc2ccccc2OC)S(=O)(=O)c2ccccc2)cc1	65*	-2	5	-4	-14	·	-14
COc1cc(C(C)=O)ccc1OCCN1CCC(Cc2ccccc2)CC1	56*	-9	-3	5	-4	-3	-13
CC(C)Oc1ccc(S(=O)(=O)N2CCOCC2)cc1NC(=O)CSc1nnc(C2CC2)n1C	-7	-6	·	2	-6	·	·
O=C1NC[C@H](CCCCN2C[C@H](Cc3ccccc3)N(Cc3ccccc3)C(=O)C2=O)N(CCC2CCCCC2)C1=O	-4	-1	·	0	·	·	·
COc1cccc(CN2C(=O)[C@H]3Cc4c([nH]c5ccccc45)C(C)(C)N3C2=O)c1	78*	0	5	-4	-6	·	-9
Cc1ccc2nc3c(c(Nc4ccc(O)cc4)c2c1)CCC3	61*	-6	6	0	-10	·	-11
SMILES	Exocytosis inh	NOD2-RIPK2 inh	Beta2AR agonist	ABHD5-PLIN5 inh	TLR9-MyD88 inh	TLR4-MyD88 BLA	Exocytosis CP01
CCOc1ccc2nc(SC3CC(=O)N(c4ccc(C)cc4)C3=O)sc2c1 (configuration not stated)	56*	2	-2	-1	-2	-9	-4
Cc1ccc2c(CN(C)Cc3ccc(OC(F)F)cc3)cc(=O)oc2c1C	84*	-9	2	-12	-3	·	-12
Cc1ccc(-c2cc(C(=O)Nc3cccnc3)c3ccccc3n2)o1	82*	-1	8	22	7	5	-12
CCOC(=O)c1c(NC(=O)C(NCCN(C)C)c2ccccc2)sc2c1CCCC2 (configuration not stated)	70*	3	10	9	-6	·	46
O=C(c1cc(COc2ccc(F)cc2Cl)on1)N1C[C@H]2CC[C@H]1C2	-3	-2	-10	5	-4	·	·
COc1cc(NC(=O)c2cc(-c3ccccc3Cl)on2)cc(OC)c1OC	69*	12	13	-7	-8	·	-11
Cn1c(SCc2cccc(C#N)c2)nc2ccccc2c1=O	71*	7	-2	3	-6	·	-4
CCN(C)C1CN(Cc2cn(Cc3ccc(Cl)cc3)nn2)S(=O)(=O)C1 (configuration not stated)	-4	-1	·	0	·	·	·
CCC(C(=O)NCc1ccccc1)n1c(CSCCOc2ccccc2)nc2ccccc21 (configuration not stated)	16	3	·	2	·	·	·
CCc1nc2ccc(C(=O)NCCCn3ccnc3)cn2c1N(C)Cc1nccs1	6	1	·	3	·	·	·
COCCNC(=O)C1CCCN(Cc2ccc(C#N)cc2)CC1 (configuration not stated)	2	3	·	5	·	·	·
O=C(CCN1CCOCC1)c1ccc(Br)cc1	96*	-1	2	-3	-8	0	41
COc1ccccc1C(OC(=O)c1cccs1)C(=O)NCC1CCCO1 (configuration not stated)	61*	-10	-1	-10	1	1	-12
COc1ccc(CNC(=O)c2ccc(N3CCC4(CC3)CC(c3ccc(Cl)cc3)=NO4)c(NC(=O)Cc3ccc(F)cc3)c2)cc1	3	2	0	4	-3	·	·
COC(=O)[C@]12CCCCC=C1N(Cc1ccccc1)C(=O)[C@H](CC(=O)NCC13CC4CC(CC(C4)C1)C3)C2	-2	-4	·	-9	·	·	·
CC1(C)CC[C@]2(C(=O)O[C@@H]3OC(CO)[C@@H](O)[C@H](O)[C@H]3O)CC[C@]3(C)C(=CCC4[C@@]5(C)CC[C@H](O[C@@H]6OC(C(=O)O)[C@@H](O)[C@H](O)[C@H]6O)C(C)(C)C5CC[C@]43C)[C@@H]2C1 (some centres not stated)	2	0	0	4	-4	·	·
